The values that follow come from publication PMC11006913.

Common to all, as to assay: PBM; 200 nM protein, PBS
What all share (settings): dsDNA, one strand shown

The target of experiment [1] is T1, VENTX (Homo sapiens, UniProt O95231 78-163, R121Q).
T1 sequence: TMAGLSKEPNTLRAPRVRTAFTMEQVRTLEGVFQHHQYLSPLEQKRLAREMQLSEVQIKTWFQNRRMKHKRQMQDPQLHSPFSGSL

In experiment [2] the target is T2, SIX6 (Homo sapiens, UniProt O95475 114-200, L167I).
T2 sequence: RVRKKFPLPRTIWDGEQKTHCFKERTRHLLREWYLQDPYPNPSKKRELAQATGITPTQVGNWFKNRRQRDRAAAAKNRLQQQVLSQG

The target of experiment [3] is T3, VENTX (Homo sapiens, UniProt O95231 78-163).
T3 sequence: T1 sequence with Q44R

In experiment [4] the target is T4, SIX6 (Homo sapiens, UniProt O95475 114-200, L143V).
T4 sequence: T2 sequence with L30V, I54L

Experiment [5] addresses T5, SIX6 (Homo sapiens, UniProt O95475 114-200, H141N).
T5 sequence: T2 sequence with H28N, I54L

The target in experiment [6] is T6, SIX6 (Homo sapiens, UniProt O95475 114-200, T165P).
T6 sequence: T2 sequence with T52P, I54L

The target in experiment [7] is T7, VENTX (Homo sapiens, UniProt O95231 78-163, Y115F).
T7 sequence: T1 sequence with Y38F, Q44R

Experiment [8] deals with T8, SIX6 (Homo sapiens, UniProt O95475 114-200, L167M).
T8 sequence: T2 sequence with I54M

Experiment [9] addresses T9, SIX6 (Homo sapiens, UniProt O95475 114-200, L143M).
T9 sequence: T2 sequence with L30M, I54L

In experiment [10] the target is T10, SIX6 (Homo sapiens, UniProt O95475 114-200, L143I).
T10 sequence: T2 sequence with L30I, I54L

The target of experiment [11] is T11, SIX6 (Homo sapiens, UniProt O95475 114-200, T165G).
T11 sequence: T2 sequence with T52G, I54L

Experiment [12] has as its target T12, SIX6 (Homo sapiens, UniProt O95475 114-200, T139Q).
T12 sequence: T2 sequence with T26Q, I54L

Experiment [13] has as its target T13, SIX6 (Homo sapiens, UniProt O95475 114-200, T165A).
T13 sequence: T2 sequence with T52A, I54L

The target in experiment [14] is T14, SIX6 (Homo sapiens, UniProt O95475 114-200, L167V).
T14 sequence: T2 sequence with I54V

Experiment [15] has as its target T15, SIX6 (Homo sapiens, UniProt O95475 114-200).
T15 sequence: T2 sequence with I54L

Experiment [16] addresses T16, SIX6 (Homo sapiens, UniProt O95475 114-200, T165I).
T16 sequence: T2 sequence with T52I, I54L

For experiment [17], the target named is HOXB9 (Homo sapiens, UniProt P17482 171-250, T197M).
The target of experiment [18] is HOXA4 (Homo sapiens, UniProt Q00056 201-287, W262R).
Experiment [19] deals with HOXC9 (Homo sapiens, UniProt P31274 178-260, K195R).
In experiment [20] the target is HOXA7 (Homo sapiens, UniProt P31268 116-202).
The target in experiment [21] is HOXB6 (Homo sapiens, UniProt P17509 132-218, K202E).
In experiment [22] the target is HOXA2 (Homo sapiens, UniProt O43364 129-215, R185T).
Experiment [23] concerns the target HOXA4 (Homo sapiens, UniProt Q00056 201-287, R217L).
The target of experiment [24] is HOXB9 (Homo sapiens, UniProt P17482 171-250).
For experiment [25], the target named is HOXC9 (Homo sapiens, UniProt P31274 178-260).
The target of experiment [26] is HOXC9 (Homo sapiens, UniProt P31274 178-260, R193K).
For experiment [27], the target named is HOXA2 (Homo sapiens, UniProt O43364 129-215, R185K).
Experiment [28] deals with HOXA4 (Homo sapiens, UniProt Q00056 201-287).
The next experiment has as its target HOXC10 (Homo sapiens, UniProt Q9NYD6 254-340, K271E).
The target in experiment [29] is HOXB9 (Homo sapiens, UniProt P17482 171-250, R186Q).
Experiment [30] addresses HOXC9 (Homo sapiens, UniProt P31274 178-260, R222W).
Experiment [31] deals with HOXA2 (Homo sapiens, UniProt O43364 129-215, Y150S).
The target of experiment [32] is HOXA7 (Homo sapiens, UniProt P31268 116-202, W177C).
In experiment [33] the target is HOXA4 (Homo sapiens, UniProt Q00056 201-287, W262F).
In experiment [34] the target is HOXA2 (Homo sapiens, UniProt O43364 129-215).
Experiment [35] has as its target HOXB6 (Homo sapiens, UniProt P17509 132-218).
Experiment [36] deals with MSX2 (Homo sapiens, UniProt P35548 130-214, R199I).
For experiment [37], the target named is MSX2 (Homo sapiens, UniProt P35548 130-214).
In experiment [38] the target is MSX2 (Homo sapiens, UniProt P35548 130-214, F161Y).

Residue numbers refer to the chain shown, from its start.

Chain of HOXB9 (Homo sapiens, UniProt P17482 171-250) (P17482 171-250): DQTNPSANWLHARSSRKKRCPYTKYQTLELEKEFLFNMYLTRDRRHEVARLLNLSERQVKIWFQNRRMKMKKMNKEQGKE
Chain of HOXB9 (Homo sapiens, UniProt P17482 171-250, R186Q) (P17482 171-250 R186Q): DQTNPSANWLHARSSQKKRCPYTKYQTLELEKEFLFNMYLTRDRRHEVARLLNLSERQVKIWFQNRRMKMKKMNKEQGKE
Chain of HOXB9 (Homo sapiens, UniProt P17482 171-250, T197M) (P17482 171-250 T197M): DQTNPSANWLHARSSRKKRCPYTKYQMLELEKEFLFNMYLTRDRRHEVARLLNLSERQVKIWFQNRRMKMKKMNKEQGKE
Chain of HOXC9 (Homo sapiens, UniProt P31274 178-260, K195R) (P31274 178-260 K195R): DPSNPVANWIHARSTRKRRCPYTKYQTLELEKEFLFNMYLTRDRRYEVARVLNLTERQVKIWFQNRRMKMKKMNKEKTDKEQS
Chain of MSX2 (Homo sapiens, UniProt P35548 130-214, R199I) (P35548 130-214 R199I): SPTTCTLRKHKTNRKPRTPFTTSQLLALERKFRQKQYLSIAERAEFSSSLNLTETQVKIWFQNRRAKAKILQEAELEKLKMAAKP
Chain of HOXB6 (Homo sapiens, UniProt P17509 132-218) (P17509 132-218): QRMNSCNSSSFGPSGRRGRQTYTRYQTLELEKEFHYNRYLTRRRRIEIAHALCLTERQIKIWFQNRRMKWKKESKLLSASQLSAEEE
Chain of HOXA4 (Homo sapiens, UniProt Q00056 201-287, R217L) (Q00056 201-287 R217L): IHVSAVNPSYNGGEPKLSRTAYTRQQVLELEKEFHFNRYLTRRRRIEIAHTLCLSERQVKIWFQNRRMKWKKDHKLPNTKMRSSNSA
Chain of MSX2 (Homo sapiens, UniProt P35548 130-214, F161Y) (P35548 130-214 F161Y): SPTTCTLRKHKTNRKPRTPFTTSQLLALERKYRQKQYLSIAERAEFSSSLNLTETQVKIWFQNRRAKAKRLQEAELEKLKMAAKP
Chain of HOXA2 (Homo sapiens, UniProt O43364 129-215) (O43364 129-215): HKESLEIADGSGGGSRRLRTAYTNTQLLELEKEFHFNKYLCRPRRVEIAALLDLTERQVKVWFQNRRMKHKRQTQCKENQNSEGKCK
Chain of HOXA7 (Homo sapiens, UniProt P31268 116-202, W177C) (P31268 116-202 W177C): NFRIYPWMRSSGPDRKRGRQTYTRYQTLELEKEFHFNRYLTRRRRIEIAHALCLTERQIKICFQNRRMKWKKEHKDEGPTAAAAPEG
Chain of HOXA2 (Homo sapiens, UniProt O43364 129-215, R185T) (O43364 129-215 R185T): as the sequence (O43364 129-215) above, with R57T counted along it
Chain of HOXC9 (Homo sapiens, UniProt P31274 178-260, R193K) (P31274 178-260 R193K): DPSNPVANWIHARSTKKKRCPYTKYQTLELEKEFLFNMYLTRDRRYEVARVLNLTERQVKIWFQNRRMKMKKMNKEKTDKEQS
Chain of HOXA4 (Homo sapiens, UniProt Q00056 201-287, W262R) (Q00056 201-287 W262R): as the sequence (Q00056 201-287 R217L) above, with L17R, W62R counted along it
Chain of HOXB6 (Homo sapiens, UniProt P17509 132-218, K202E) (P17509 132-218 K202E): as the sequence (P17509 132-218) above, with K71E counted along it
Chain of MSX2 (Homo sapiens, UniProt P35548 130-214) (P35548 130-214): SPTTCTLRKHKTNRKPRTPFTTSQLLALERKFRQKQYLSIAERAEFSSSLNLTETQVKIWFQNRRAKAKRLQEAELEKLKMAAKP
Chain of HOXC9 (Homo sapiens, UniProt P31274 178-260, R222W) (P31274 178-260 R222W): as the sequence (P31274 178-260 R193K) above, with K16R, R45W counted along it
Chain of HOXA2 (Homo sapiens, UniProt O43364 129-215, Y150S) (O43364 129-215 Y150S): as the sequence (O43364 129-215) above, with Y22S counted along it
Chain of HOXC9 (Homo sapiens, UniProt P31274 178-260) (P31274 178-260): as the sequence (P31274 178-260 R193K) above, with K16R counted along it
Chain of HOXA4 (Homo sapiens, UniProt Q00056 201-287, W262F) (Q00056 201-287 W262F): as the sequence (Q00056 201-287 R217L) above, with L17R, W62F counted along it
Chain of HOXC10 (Q9NYD6 254-340 K271E): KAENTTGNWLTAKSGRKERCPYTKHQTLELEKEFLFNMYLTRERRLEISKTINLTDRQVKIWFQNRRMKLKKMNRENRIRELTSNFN
Chain of HOXA7 (Homo sapiens, UniProt P31268 116-202) (P31268 116-202): as the sequence (P31268 116-202 W177C) above, with C62W counted along it
Chain of HOXA4 (Homo sapiens, UniProt Q00056 201-287) (Q00056 201-287): as the sequence (Q00056 201-287 R217L) above, with L17R counted along it
Chain of HOXA2 (Homo sapiens, UniProt O43364 129-215, R185K) (O43364 129-215 R185K): as the sequence (O43364 129-215) above, with R57K counted along it

For the sequence AATGATAC, the binding signal with VENTX [1] is 9.95 upbm affinity estimate (log intensity, higher = more binding, comparable within an allelic series); with SIX6 [2] it was 11.5 upbm affinity estimate (log intensity, higher = more binding, comparable within an allelic series); with VENTX [3], 10.2 upbm affinity estimate (log intensity, higher = more binding, comparable within an allelic series); in the experiment with SIX6 [4] it was 10.6 upbm affinity estimate (log intensity, higher = more binding, comparable within an allelic series); in the experiment with SIX6 [5], 11.5 upbm affinity estimate (log intensity, higher = more binding, comparable within an allelic series); in the experiment with SIX6 [6], 10.1 upbm affinity estimate (log intensity, higher = more binding, comparable within an allelic series). Moreover, the binding signal in the experiment with VENTX [7] was 9.98 upbm affinity estimate (log intensity, higher = more binding, comparable within an allelic series); with SIX6 [8], 11 upbm affinity estimate (log intensity, higher = more binding, comparable within an allelic series); with SIX6 [9], 11.3 upbm affinity estimate (log intensity, higher = more binding, comparable within an allelic series); in the experiment with SIX6 [10], 10.6 upbm affinity estimate (log intensity, higher = more binding, comparable within an allelic series); with SIX6 [11], 11.5 upbm affinity estimate (log intensity, higher = more binding, comparable within an allelic series); in the experiment with SIX6 [12], 11.3 upbm affinity estimate (log intensity, higher = more binding, comparable within an allelic series). Further, the binding signal with SIX6 [13] is 11.4 upbm affinity estimate (log intensity, higher = more binding, comparable within an allelic series); in the experiment with SIX6 [14], 11.3 upbm affinity estimate (log intensity, higher = more binding, comparable within an allelic series); with SIX6 [15], 11.2 upbm affinity estimate (log intensity, higher = more binding, comparable within an allelic series); with SIX6 [16] it was 11.3 upbm affinity estimate (log intensity, higher = more binding, comparable within an allelic series).
For CCTCGTTA, the binding signal in the experiment with VENTX [1] was 10.3 upbm affinity estimate (log intensity, higher = more binding, comparable within an allelic series).
With CCATTAAC, the binding signal with VENTX [1] was 12.1 upbm affinity estimate (log intensity, higher = more binding, comparable within an allelic series); in the experiment with HOXB9 [17], 9.99 upbm affinity estimate (log intensity, higher = more binding, comparable within an allelic series); with HOXA4 [18] it was 10.6 upbm affinity estimate (log intensity, higher = more binding, comparable within an allelic series); with HOXC9 [19], 12.7 upbm affinity estimate (log intensity, higher = more binding, comparable within an allelic series); with VENTX [3] it was 12.6 upbm affinity estimate (log intensity, higher = more binding, comparable within an allelic series); in the experiment with HOXA7 [20], 11.5 upbm affinity estimate (log intensity, higher = more binding, comparable within an allelic series). Besides, the binding signal with VENTX [7] was 11.7 upbm affinity estimate (log intensity, higher = more binding, comparable within an allelic series); with HOXB6 [21] it was 10.1 upbm affinity estimate (log intensity, higher = more binding, comparable within an allelic series); in the experiment with HOXA2 [22], 12.1 upbm affinity estimate (log intensity, higher = more binding, comparable within an allelic series); with HOXA4 [23], 12 upbm affinity estimate (log intensity, higher = more binding, comparable within an allelic series); in the experiment with HOXB9 [24] it was 11.7 upbm affinity estimate (log intensity, higher = more binding, comparable within an allelic series); in the experiment with HOXC9 [25] it was 12.7 upbm affinity estimate (log intensity, higher = more binding, comparable within an allelic series). For the same sequence, the binding signal with HOXC9 [26] is 12.7 upbm affinity estimate (log intensity, higher = more binding, comparable within an allelic series); in the experiment with HOXA2 [27], 13.1 upbm affinity estimate (log intensity, higher = more binding, comparable within an allelic series); with HOXA4 [28], 13.8 upbm affinity estimate (log intensity, higher = more binding, comparable within an allelic series); with HOXC10 it was 11.9 upbm affinity estimate (log intensity, higher = more binding, comparable within an allelic series); in the experiment with HOXB9 [29] it was 11.6 upbm affinity estimate (log intensity, higher = more binding, comparable within an allelic series); with HOXC9 [30] it was 11 upbm affinity estimate (log intensity, higher = more binding, comparable within an allelic series). Further, the binding signal in the experiment with HOXA2 [31] was 10.7 upbm affinity estimate (log intensity, higher = more binding, comparable within an allelic series); in the experiment with HOXA7 [32] it was 8.86 upbm affinity estimate (log intensity, higher = more binding, comparable within an allelic series); with HOXA4 [33], 11.5 upbm affinity estimate (log intensity, higher = more binding, comparable within an allelic series); with HOXA2 [34], 12 upbm affinity estimate (log intensity, higher = more binding, comparable within an allelic series); with HOXB6 [35] it was 12 upbm affinity estimate (log intensity, higher = more binding, comparable within an allelic series).
As for GCGCGCCC, the binding signal with VENTX [1] is 8.19 upbm affinity estimate (log intensity, higher = more binding, comparable within an allelic series); in the experiment with HOXB9 [17] it was 8.46 upbm affinity estimate (log intensity, higher = more binding, comparable within an allelic series); in the experiment with SIX6 [2], 8.73 upbm affinity estimate (log intensity, higher = more binding, comparable within an allelic series); with VENTX [3], 8.26 upbm affinity estimate (log intensity, higher = more binding, comparable within an allelic series); with SIX6 [4], 8.71 upbm affinity estimate (log intensity, higher = more binding, comparable within an allelic series); with SIX6 [5], 8.79 upbm affinity estimate (log intensity, higher = more binding, comparable within an allelic series). Also, the binding signal with SIX6 [6] was 8.94 upbm affinity estimate (log intensity, higher = more binding, comparable within an allelic series); with VENTX [7], 8.22 upbm affinity estimate (log intensity, higher = more binding, comparable within an allelic series); with SIX6 [8] it was 8.76 upbm affinity estimate (log intensity, higher = more binding, comparable within an allelic series); in the experiment with SIX6 [9], 8.75 upbm affinity estimate (log intensity, higher = more binding, comparable within an allelic series); with SIX6 [10], 8.78 upbm affinity estimate (log intensity, higher = more binding, comparable within an allelic series); in the experiment with SIX6 [11] it was 8.82 upbm affinity estimate (log intensity, higher = more binding, comparable within an allelic series). Besides, the binding signal is 8.66 upbm affinity estimate (log intensity, higher = more binding, comparable within an allelic series) with HOXB9 [24]; 8.77 upbm affinity estimate (log intensity, higher = more binding, comparable within an allelic series) in the experiment with SIX6 [12]; 9.61 upbm affinity estimate (log intensity, higher = more binding, comparable within an allelic series) with MSX2 [36]; 8.75 upbm affinity estimate (log intensity, higher = more binding, comparable within an allelic series) in the experiment with SIX6 [13]; 9.64 upbm affinity estimate (log intensity, higher = more binding, comparable within an allelic series) with MSX2 [37]; 8.91 upbm affinity estimate (log intensity, higher = more binding, comparable within an allelic series) in the experiment with SIX6 [14]. The binding signal is 8.8 upbm affinity estimate (log intensity, higher = more binding, comparable within an allelic series) in the experiment with SIX6 [15]; 8.71 upbm affinity estimate (log intensity, higher = more binding, comparable within an allelic series) in the experiment with SIX6 [16]; 8.61 upbm affinity estimate (log intensity, higher = more binding, comparable within an allelic series) with HOXB9 [29]; 9.62 upbm affinity estimate (log intensity, higher = more binding, comparable within an allelic series) with MSX2 [38].
